Where “and” joins values, the source holds several entries; their conditions need not be identical. Identical values can stand only once. Out of some 5,500 compounds screened, about 2,000 (36%) were called active. Not shown: some 18% with an inconclusive outcome. Rule as the data show it: active = normalized growth mostly below about 0.91 (no sharp cut-off); inconclusive = no clear call, values can overlap the other calls; inactive = mostly above about 0.92. The list shows a part of the results.
Assay: chemical genetic growth profiling, strain panel (AID 1159580);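 also: tested at 20 µM; growth read once vehicle control cultures reached saturation at 30 °C; 1 = growth at the plate median or of vehicle wells; lower values mean less growth of the strain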
Details: growth OD

Measured: normalized growth

CC(NC(C)(C)C)C(=O)c1cccc(Cl)c1 (stereo unspecified)
inactive: S. cerevisiae deletion strains, locus YJR075W, strain HOC1, stronger effect = lower value 1.02 | S. cerevisiae deletion strains, locus YKL009W, strain mrt4, stronger effect = lower value 0.977 | S. cerevisiae deletion strains, locus YKL068W, stronger effect = lower value 1.02 | S. cerevisiae deletion strains, locus YKL085W, strain MDH1 (second series), stronger effect = lower value 1.02 | S. cerevisiae deletion strains, locus YKL085W, strain MDH1, stronger effect = lower value 1.02 | S. cerevisiae deletion strains, locus YKL160W, strain elf1, stronger effect = lower value 0.996 | S. cerevisiae deletion strains, locus YKL190W, strain CNB1, stronger effect = lower value 1.01 | S. cerevisiae deletion strains, locus YKR001C, strain vps1, stronger effect = lower value 1.02 | S. cerevisiae deletion strains, locus YKR026C, strain gcn3, stronger effect = lower value 0.995 | S. cerevisiae deletion strains, locus YKR091W, strain srl3, stronger effect = lower value 0.998 | S. cerevisiae deletion strains, locus YLL001W, strain dnm1, stronger effect = lower value 0.993 | S. cerevisiae deletion strains, locus YLL026W, stronger effect = lower value 1 | S. cerevisiae deletion strains, locus YLL041C, strain sdh2, stronger effect = lower value 1 | S. cerevisiae deletion strains, locus YLR027C, strain aat2, stronger effect = lower value 1 | S. cerevisiae deletion strains, locus YLR039C, strain RIC1, stronger effect = lower value 1.03 | S. cerevisiae deletion strains, locus YLR058C, strain SHM2, stronger effect = lower value 1.01 | S. cerevisiae deletion strains, locus YLR102C, strain apc9, stronger effect = lower value 1.03 | S. cerevisiae deletion strains, locus YLR113W, strain HOG1, stronger effect = lower value 0.986 | S. cerevisiae deletion strains, locus YLR221C, strain rsa3, stronger effect = lower value 1.01 | S. cerevisiae deletion strains, locus YLR258W, strain gsy2, stronger effect = lower value 0.996 | S. cerevisiae deletion strains, locus YLR262C, strain YPT6 (second series), stronger effect = lower value 0.977 | S. cerevisiae deletion strains, locus YLR262C, strain YPT6, stronger effect = lower value 1.05 | S. cerevisiae deletion strains, locus YLR268W, strain sec22, stronger effect = lower value 1.03 | S. cerevisiae deletion strains, locus YLR320W, strain mms22, stronger effect = lower value 0.985 | S. cerevisiae deletion strains, locus YLR330W, strain CHS5, stronger effect = lower value 1.01 | S. cerevisiae deletion strains, locus YLR342W, strain FKS1 (second series), stronger effect = lower value 0.98 | S. cerevisiae deletion strains, locus YLR342W, strain FKS1, stronger effect = lower value 0.997 | S. cerevisiae deletion strains, locus YLR357W, strain rsc2, stronger effect = lower value 0.983 | S. cerevisiae deletion strains, locus YLR370C, strain arc18, stronger effect = lower value 1 | S. cerevisiae deletion strains, locus YLR371W, strain rom2, stronger effect = lower value 1.04 | S. cerevisiae deletion strains, locus YLR384C, strain iki3, stronger effect = lower value 0.993 | S. cerevisiae deletion strains, locus YLR418C, strain cdc73, stronger effect = lower value 1.03 | S. cerevisiae deletion strains, locus YML016C, strain PPZ1, stronger effect = lower value 1.01 | S. cerevisiae deletion strains, locus YML032C, strain rad52, stronger effect = lower value 1.03 | S. cerevisiae deletion strains, locus YML120C, strain ndi1, stronger effect = lower value 1.01 | S. cerevisiae deletion strains, locus YML124C, strain tub3, stronger effect = lower value 1.04 | S. cerevisiae deletion strains, locus YMR058W, strain fet3, stronger effect = lower value 0.997 | S. cerevisiae deletion strains, locus YMR078C, strain ctf18, stronger effect = lower value 1.04 | S. cerevisiae deletion strains, locus YMR125W, strain sto1, stronger effect = lower value 0.999 | S. cerevisiae deletion strains, locus YMR129W, stronger effect = lower value 1 | S. cerevisiae deletion strains, locus YMR205C, strain PFK2, stronger effect = lower value 0.982 | S. cerevisiae deletion strains, locus YMR223W, strain ubp8, stronger effect = lower value 1.01 | S. cerevisiae deletion strains, locus YMR231W, strain pep5, stronger effect = lower value 0.997 | S. cerevisiae deletion strains, locus YMR263W, strain SAP30, stronger effect = lower value 1.01 | S. cerevisiae deletion strains, locus YMR307W, strain GAS1, stronger effect = lower value 1 | S. cerevisiae deletion strains, locus YNL067W, strain RPL9B, stronger effect = lower value 1.01 | S. cerevisiae deletion strains, locus YNL071W, strain lat1, stronger effect = lower value 1.01 | S. cerevisiae deletion strains, locus YNL128W, strain TEP1, stronger effect = lower value 1.02 and 0.978 | S. cerevisiae deletion strains, locus YNL153C, strain GIM3, stronger effect = lower value 1.01 | S. cerevisiae deletion strains, locus YNL175C, strain NOP13, stronger effect = lower value 0.99 | S. cerevisiae deletion strains, locus YNL183C, strain NPR1, stronger effect = lower value 0.965 | S. cerevisiae deletion strains, locus YNL197C, strain WHI3, stronger effect = lower value 1.02 | S. cerevisiae deletion strains, locus YNL209W, strain ssb2, stronger effect = lower value 1.01 | S. cerevisiae deletion strains, locus YNL224C, strain SQS1, stronger effect = lower value 0.999 | S. cerevisiae deletion strains, locus YNL233W, strain BNI4, stronger effect = lower value 0.999 | S. cerevisiae deletion strains, locus YNL248C, strain rpa49, stronger effect = lower value 0.992 | S. cerevisiae deletion strains, locus YNL250W, strain rad50, stronger effect = lower value 1.04 | S. cerevisiae deletion strains, locus YNL271C, strain bni1, stronger effect = lower value 1.03 | S. cerevisiae deletion strains, locus YNL298W, strain CLA4, stronger effect = lower value 1 | S. cerevisiae deletion strains, locus YNL307C, strain MCK1, stronger effect = lower value 1.03 | S. cerevisiae deletion strains, locus YNL322C, strain KRE1 (second series), stronger effect = lower value 0.995 | S. cerevisiae deletion strains, locus YNL322C, strain KRE1, stronger effect = lower value 1.01 | S. cerevisiae deletion strains, locus YNR049C, strain mso1, stronger effect = lower value 1.01 | S. cerevisiae deletion strains, locus YNR052C, strain pop2, stronger effect = lower value 1.01 | S. cerevisiae deletion strains, locus YOL006C, strain TOP1, stronger effect = lower value 1.05 | S. cerevisiae deletion strains, locus YOL012C, strain htz1 1.05 | S. cerevisiae deletion strains, locus YOL147C, strain pex11, stronger effect = lower value 1.04 | S. cerevisiae deletion strains, locus YOR001W, strain rrp6, stronger effect = lower value 1 | S. cerevisiae deletion strains, locus YOR061W, strain CKA2, stronger effect = lower value 1.02 | S. cerevisiae deletion strains, locus YOR069W, strain VPS5, stronger effect = lower value 1.01 | S. cerevisiae deletion strains, locus YOR070C, strain gyp1, stronger effect = lower value 1 | S. cerevisiae deletion strains, locus YOR080W, strain dia2, stronger effect = lower value 0.996 | S. cerevisiae deletion strains, locus YOR083W, strain WHI5 (second series), stronger effect = lower value 1.01 | S. cerevisiae deletion strains, locus YOR083W, strain WHI5, stronger effect = lower value 0.996 | S. cerevisiae deletion strains, locus YOR106W, strain vam3, stronger effect = lower value 0.989 | S. cerevisiae deletion strains, locus YOR136W, strain idh2, stronger effect = lower value 1.03 | S. cerevisiae deletion strains, locus YOR144C, strain elg1, stronger effect = lower value 1.03 | S. cerevisiae deletion strains, locus YOR184W, strain ser1, stronger effect = lower value 1.06 | S. cerevisiae deletion strains, locus YOR231W, strain MKK1, stronger effect = lower value 1 | S. cerevisiae deletion strains, locus YOR265W, strain rbl2, stronger effect = lower value 0.994 | S. cerevisiae deletion strains, locus YOR270C, strain vph1, stronger effect = lower value 0.995 | S. cerevisiae deletion strains, locus YOR290C, strain snf2, stronger effect = lower value 1.02 | S. cerevisiae deletion strains, locus YOR316C, strain cot1, stronger effect = lower value 1.03 | S. cerevisiae deletion strains, locus YPL051W, strain arl3, stronger effect = lower value 1 | S. cerevisiae deletion strains, locus YPL055C, strain LGE1, stronger effect = lower value 1.02 and 0.98 | S. cerevisiae deletion strains, locus YPL078C, strain atp4, stronger effect = lower value 0.998 | S. cerevisiae deletion strains, locus YPL106C, strain sse1, stronger effect = lower value 0.976 | S. cerevisiae deletion strains, locus YPL240C, strain hsp82, stronger effect = lower value 1 | S. cerevisiae deletion strains, locus YPL241C, strain CIN2, stronger effect = lower value 1.01 and 0.988 | S. cerevisiae deletion strains, locus YPL256C, strain CLN2, stronger effect = lower value 1.03 | S. cerevisiae deletion strains, locus YPR119W, strain clb2, stronger effect = lower value 1.04 | S. cerevisiae deletion strains, locus YPR141C, strain kar3, stronger effect = lower value 1.02 | S. cerevisiae deletion strains, locus YPR163C, strain tif3, stronger effect = lower value 1.04 | S. cerevisiae deletion strains, locus YPR167C, strain met16, stronger effect = lower value 1.03 | S. cerevisiae deletion strains, strain wtn01, stronger effect = lower value 1.03 | S. cerevisiae strains, strain wild type, stronger effect = lower value 1

— PubChem BioAssay AID1159580 (chemical genetic matrix, 2015)
